From PubChem BioAssay AID1159580 (chemical genetic matrix, 2015)
“And” between values parts separate entries of the source, which are not always exact repeats. Identical values can stand only once. The whole screen tested about 5,500 compounds, of which about 2,000 (36%) were called active. Roughly 18% stayed inconclusive and do not appear here. Rule as the data show it: active = normalized growth mostly below about 0.91 (no sharp cut-off); inconclusive = no clear call, values can overlap the other calls; inactive = mostly above about 0.92. Some of the results follow.

Assay: chemical genetic growth profiling, strain panel (AID 1159580);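 also: tested at 20 µM; growth read once vehicle control cultures reached saturation at 30 °C; 1 = growth at the plate median or of vehicle wells; lower values mean less growth of the strain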
Settings: S. cerevisiae deletion strains, growth OD

Measured: normalized growth

CNC(Cc1c[nH]c2ccccc12)C(=O)O (stereo not drawn)
inactive: locus YAL013W, strain DEP1, active compounds read low 0.988 | locus YAL021C, strain ccr4, active compounds read low 0.972 | locus YAL026C, strain drs2, active compounds read low 0.982 | locus YAL030W, strain snc1, active compounds read low 0.974 | locus YBL061C, strain skt5, active compounds read low 0.986 | locus YBR009C, strain hhf1, active compounds read low 0.976 | locus YBR021W, strain FUR4, active compounds read low 1 | locus YBR023C, strain chs3, active compounds read low 0.994 | locus YBR171W, strain sec66, active compounds read low 0.986 | locus YBR229C, strain ROT2, active compounds read low 0.959 | locus YBR231C, strain swc5, active compounds read low 1 | locus YBR279W, strain paf1, active compounds read low 0.997 | locus YCL011C, strain gbp2, active compounds read low 0.985 | locus YCL016C, strain dcc1, active compounds read low 0.976 | locus YCL029C, strain bik1, active compounds read low 0.996 | locus YCL061C, strain MRC1, active compounds read low 0.983 | locus YCL069W, strain vba3, active compounds read low 0.977 | locus YCR088W, strain abp1, active compounds read low 0.991 | locus YDL005C, strain med2, active compounds read low 0.975 | locus YDL035C, strain GPR1, active compounds read low 0.931 | locus YDL040C, strain nat1, active compounds read low 0.976 | locus YDL074C, strain BRE1, active compounds read low 0.981 | locus YDL101C, strain DUN1, active compounds read low 0.982 | locus YDL134C, strain PPH21, active compounds read low 0.972 | locus YDL185W, strain tfp1, active compounds read low 0.97 | locus YDL192W, strain arf1, active compounds read low 0.986 | locus YDR001C, strain nth1, active compounds read low 0.976 | locus YDR069C, strain doa4, active compounds read low 0.991 | locus YDR101C, strain arx1, active compounds read low 1.04 | locus YDR137W, strain rgp1, active compounds read low 1.01 | locus YDR159W, strain sac3, active compounds read low 0.986 | locus YDR162C, strain NBP2, active compounds read low 0.994 | locus YDR195W, strain ref2 0.944 | locus YDR297W, strain sur2, active compounds read low 0.99 | locus YDR318W, strain mcm21, active compounds read low 0.973 | locus YDR334W, strain swr1, active compounds read low 0.983 | locus YDR335W, strain msn5, active compounds read low 0.987 | locus YDR388W, active compounds read low 0.989 | locus YDR392W, strain spt3, active compounds read low 0.963 | locus YDR502C, strain sam2, active compounds read low 0.992 | locus YEL003W, strain gim4, active compounds read low 1 | locus YEL037C, strain rad23, active compounds read low 0.978 | locus YEL061C, strain CIN8 (second series), active compounds read low 0.976 | locus YEL061C, strain CIN8, active compounds read low 0.987 | locus YER015W, strain faa2, active compounds read low 0.986 | locus YER016W, strain bim1, active compounds read low 0.988 | locus YER110C, active compounds read low 0.99 | locus YER111C, strain swi4, active compounds read low 0.988 | locus YER155C, strain BEM2 (second series), active compounds read low 0.996 | locus YER155C, strain BEM2, active compounds read low 1 | locus YER167W, strain BCK2, active compounds read low 1.01 | locus YFR010W, strain ubp6, active compounds read low 0.988 | locus YGL078C, strain dbp3, active compounds read low 0.996 | locus YGL086W, strain mad1, active compounds read low 1.02 | locus YGL167C, strain pmr1, active compounds read low 0.971 | locus YGL173C, strain kem1, active compounds read low 0.996 | locus YGL227W, strain vid30, active compounds read low 0.988 | locus YGL240W, strain doc1, active compounds read low 1 | locus YGL248W, strain PDE1, active compounds read low 0.972 | locus YGL253W, strain hxk2, active compounds read low 0.995 | locus YGR135W, strain pre9, active compounds read low 0.973 | locus YGR252W, strain gcn5, active compounds read low 0.929 | locus YHR013C, strain ard1, active compounds read low 0.978 | locus YHR027C, strain rpn1, active compounds read low 0.982 | locus YHR030C, strain SLT2, active compounds read low 1 and 0.971 | locus YHR079C, strain IRE1 (second series), active compounds read low 0.991 | locus YHR079C, strain IRE1, active compounds read low 0.97 | locus YHR094C, strain hxt1, active compounds read low 0.979 | locus YHR129C, strain ARP1, active compounds read low 0.996 | locus YHR142W, strain chs7, active compounds read low 0.986 | locus YHR200W, strain rpn10, active compounds read low 0.986 | locus YIL066C, strain RNR3, active compounds read low 0.973 | locus YIL073C, strain SPO22, active compounds read low 0.977 | locus YIL125W, strain kgd1, active compounds read low 0.994 | locus YIR030C, strain dcg1, active compounds read low 0.997 | locus YJL092W, strain hpr5, active compounds read low 0.977 | locus YJL095W, strain BCK1 (second series), active compounds read low 0.981 | locus YJL095W, strain BCK1, active compounds read low 0.973 and 1.05 | locus YJL115W, strain asf1, active compounds read low 0.971 | locus YJL129C, strain trk1, active compounds read low 0.971 | locus YJL134W, strain LCB3, active compounds read low 0.985 | locus YJL154C, strain vps35, active compounds read low 0.986 | locus YJL164C, strain tpk1, active compounds read low 0.968 | locus YJL166W, strain qcr8, active compounds read low 0.99 | locus YJL168C, strain set2, active compounds read low 0.992 | locus YJL187C, strain SWE1 (second series), active compounds read low 0.971 | locus YJL187C, strain SWE1, active compounds read low 0.99 | locus YJR043C, strain POL32, active compounds read low 0.974
